Test [1] can be described thus: ATG_NFI_CIS: Attagene CIS-FACTORIAL HepG2 Assay for human Nuclear Factor I (NFI) (AID 2282989). The settings on record: HepG2 cis-regulatory reporter, NFI response element transcription; actives raise or lower the signal. An outline of the steps: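 Transient MRTU transfection of HepG2 → 24 h chemical dosing → total RNA, oligo(dT) RT → PCR, 6-FAM primer extension, HpaI cut → capillary electrophoresis. Endpoint fitted bidirectionally relative to DMSO.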

The target in test [2] is Myc proto-oncogene protein (Homo sapiens) (UniProt P01106). Put plainly: ATG_Myc_CIS: Attagene CIS-FACTORIAL HepG2 Assay for human Myelocytomatosis (Myc) Proto-Oncogene Transcription Factor (AID 2282990). The settings on record: HepG2, Attagene cis-reporter transcription factor activity; actives raise or lower the signal. An outline of the steps:
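Multiplexed cis-reporter transcription in HepG2 cells after 24 h chemical treatment. Reporter mRNA measured by RT-PCR and capillary electrophoresis fluorescence; activity fitted bidirectionally against DMSO control.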

A short description of test [3]: ATG_NRF2_ARE_CIS: Attagene CIS-FACTORIAL HepG2 Assay for human Nuclear Factor Erythroid 2 Related Factor 2 (NFR2) response to Antioxidant Response Elements (ARE) (AID 2282992). The settings on record: HepG2 Attagene ARE/NRF2 reporter, transcription factor activity; actives raise or lower the signal. In a few lines:
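Endogenous transcription factor activity read out as reporter transcript levels (RT-PCR plus capillary electrophoresis, fluorescence) in transiently transfected HepG2 cells. Measured at 24 h after dosing; gain or loss of signal fitted versus DMSO.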

Test [4] in a line: ATG_Oct_MLP_CIS: Attagene CIS-FACTORIAL HepG2 Assay for human Octamer-Binding Transcription Factor (Oct) (AID 2282993). Conditions: HepG2 Attagene cis-factorial Oct reporter, mRNA; actives raise or lower the signal. In a few lines: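 Transient MRTU transfection of HepG2 → 24 h compound treatment → RNA isolation, reverse transcription, PCR → 6-FAM primer extension, HpaI digest → capillary electrophoresis. Activity fitted both directions against DMSO.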

The target in test [5] is Cellular tumor antigen p53 (Homo sapiens) (UniProt P04637). Put plainly: ATG_p53_CIS: Attagene CIS-FACTORIAL HepG2 Assay for human p53 Transcription Factor (AID 2282994). The settings on record: HepG2 p53 cis-element reporter, Attagene mRNA; actives raise or lower the signal. In a few lines:
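Endogenous p53 activity read in transiently transfected HepG2 from a cis-element-driven reporter transcript after 24 h exposure. RNA reverse-transcribed, PCR-amplified, fluorescently labelled and sized by capillary electrophoresis; gain or loss fitted against DMSO baseline.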

Test [6] concerns the target human Peroxisome Proliferator-activated Receptor alpha (PPARa), PPARA (gene 5465) (UniProt Q07869). Kind of test: ATG_PPARa_TRANS: Attagene TRANS-FACTORIAL HepG2 Assay for human Peroxisome Proliferator-activated Receptor alpha (PPARa) (AID 2283001; active = hit-call score of the fitted dose curve at least 0.9, where 1 is the maximum). In a few lines: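 Exposure: 24 h, transiently transfected HepG2 cells. Endpoint: GAL4-UAS reporter mRNA, RT-PCR with capillary electrophoresis fluorescence. Baseline: DMSO; increases fitted.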

A short description of test [7]: BSK_3C_TissueFactor: BioMAP Diversity Plus: 3C Assay for Tissue Factor Biomarker Activity (AID 2282997). The settings on record: BioMAP 3C HUVEC, tissue factor biomarker readout; actives raise or lower the signal. In a few lines: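 Tissue Factor measured by ELISA, 24 h after treatment of primary HUVEC in the BioMAP 3C setting.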
A short description of test [8]: BSK_3C_uPAR: BioMAP Diversity Plus: 3C Assay for Urokinase-type plasminogen activator receptor (uPAR) Biomarker Activity (AID 2282998). The settings on record: BioMAP 3C HUVEC, uPAR biomarker ELISA; actives raise or lower the signal. In a few lines:
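ELISA readout of uPAR on human vascular endothelium (umbilical vein primary cells), taken 24 h after chemical dosing. Increases and decreases are both fitted relative to DMSO vehicle.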

Test [9] in a line: BSK_4H_Eotaxin3: BioMAP Diversity Plus: 4H Assay for Eotaxin 3 Biomarker Activity (AID 2283000). The settings on record: primary human endothelial cells (HUVEC); actives raise or lower the signal. An outline of the steps: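 Eotaxin-3 (CCL26) levels were measured by ELISA in HUVEC primary cultures 24 h post-dosing. Gain or loss of signal was fitted in both directions, with DMSO serving as baseline and negative control.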

The structures appear in SMILES notation. “And” between values parts separate entries of the source, which are not always exact repeats. Identical values can stand only once. Results filed as inconclusive are left out. The source made the active and inactive calls. The calls were made as follows, unless noted: active = hit-call score of the fitted dose curve at least 0.9, where 1 is the maximum; inactive = score below 0.9.

Myc proto-oncogene protein (Homo sapiens), sequence (P01106 whole entry, looked up): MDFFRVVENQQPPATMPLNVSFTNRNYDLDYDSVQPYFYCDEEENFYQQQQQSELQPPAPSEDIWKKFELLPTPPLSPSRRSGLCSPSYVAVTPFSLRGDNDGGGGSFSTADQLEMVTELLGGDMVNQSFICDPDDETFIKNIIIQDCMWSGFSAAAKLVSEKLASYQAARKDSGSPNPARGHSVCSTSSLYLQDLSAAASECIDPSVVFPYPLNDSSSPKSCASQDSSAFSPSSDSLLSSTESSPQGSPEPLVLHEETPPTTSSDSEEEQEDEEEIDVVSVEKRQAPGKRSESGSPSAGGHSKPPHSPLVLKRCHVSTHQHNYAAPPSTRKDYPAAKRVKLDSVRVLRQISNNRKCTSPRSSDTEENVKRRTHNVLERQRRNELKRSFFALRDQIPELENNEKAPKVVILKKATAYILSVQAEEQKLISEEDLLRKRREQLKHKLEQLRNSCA
Cellular tumor antigen p53 (Homo sapiens), sequence (P04637 whole entry, looked up): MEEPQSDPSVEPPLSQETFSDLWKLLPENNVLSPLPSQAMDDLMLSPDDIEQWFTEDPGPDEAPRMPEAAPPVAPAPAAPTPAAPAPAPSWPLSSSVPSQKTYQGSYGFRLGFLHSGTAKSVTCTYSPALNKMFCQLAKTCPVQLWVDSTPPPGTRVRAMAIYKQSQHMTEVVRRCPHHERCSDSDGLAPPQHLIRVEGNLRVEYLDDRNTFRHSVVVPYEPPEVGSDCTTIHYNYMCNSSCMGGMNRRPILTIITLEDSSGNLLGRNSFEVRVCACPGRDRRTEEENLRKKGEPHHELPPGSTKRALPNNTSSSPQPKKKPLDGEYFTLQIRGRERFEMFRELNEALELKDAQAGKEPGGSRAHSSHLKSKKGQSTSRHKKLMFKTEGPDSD
human Peroxisome Proliferator-activated Receptor alpha (PPARa), PPARA (gene 5465), sequence (Q07869 whole entry, looked up, the tested form may be a part): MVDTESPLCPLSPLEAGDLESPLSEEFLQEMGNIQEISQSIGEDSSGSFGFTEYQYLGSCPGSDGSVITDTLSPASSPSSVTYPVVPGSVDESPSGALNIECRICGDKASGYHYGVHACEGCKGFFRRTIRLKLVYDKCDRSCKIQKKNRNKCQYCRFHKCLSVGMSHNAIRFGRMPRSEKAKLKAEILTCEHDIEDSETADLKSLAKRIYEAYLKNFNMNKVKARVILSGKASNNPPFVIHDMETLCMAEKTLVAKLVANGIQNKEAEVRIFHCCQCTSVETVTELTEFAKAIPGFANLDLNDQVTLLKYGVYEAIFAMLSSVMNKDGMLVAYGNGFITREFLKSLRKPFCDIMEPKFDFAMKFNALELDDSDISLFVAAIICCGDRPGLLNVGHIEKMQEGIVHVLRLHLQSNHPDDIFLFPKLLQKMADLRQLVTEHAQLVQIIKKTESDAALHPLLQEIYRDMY

Regarding `C=CC(C)(C)C`, the compound was classed as inactive in test [1], in test [2], in test [3], in test [4], in test [5] and in test [6].

Take `CC1=NC(C)OC1C` (stereo not drawn): the compound was classed as inactive in test [1], in [2], in test [4] and in test [6]. For the same compound, the AC50 in test [3] was 42.5 µM (active); in test [5], 167 µM (active).

`O=S1(=O)OC(c2ccc(O)cc2)(c2ccc(O)cc2)c2ccccc21`: the outcome in test [1], in test [2], in test [3] and in test [4] was inactive.

Turning to `CC(=O)Nc1ccc2c(c1)Cc1cc(NC(C)=O)ccc1-2`, the compound was called inactive in test [1], in test [2], in [3], in [4] and in [5].

Regarding `CC(C)(C)C(=O)CCc1ccc(Cl)cc1`, the result in [1], in test [2], in test [3] and in test [4] was inactive.

On to `C[Si](C)O[Si](C)(C)O[Si](C)(C)O[Si](C)C`, for which the result in test [1], in test [2], in test [3], in [4] and in test [5] was inactive.

For `C1CN(SSN2CCOCC2)CCO1`, the compound was called inactive in [1], in [2], in test [4] and in [5]. Further, in test [3], the AC50 is 18.8 µM (active).

Take `Nc1ccc(N)c(Cl)c1`: the AC50 is 46.6 µM (active) in test [1]; 33.4 µM (active) in [2]; 4.45 µM (active) in test [3]; 33.4 µM (active) in test [5]; 20 µM (active) and 15.1 µM (active) in test [9]. The compound was classed as inactive in test [4], in [7], in test [8] and in test [6].

Regarding `CC(=O)OC(C)C`, the result in [1], in test [2], in [3], in test [4] and in test [5] was inactive.

On to `CC1=CC[C@H](C(C)C)C=C1`, for which the result in [1], in test [2], in test [4] and in [5] was inactive. Further, the AC50 in [3] was 27.7 µM (active).

Take `CC(C)=CCC/C(C)=C\C#N`: the compound was classed as inactive in test [1], in test [2] and in [4]. Also, in test [3], the AC50 was 26.5 µM (active).

As to `C=C(C)[C@H]1CC=C(C)CC1`, the compound was called inactive in test [1], in test [2], in test [3], in test [4] and in test [5].

Turning to `COC(=O)c1c(C)cc(O)c(C)c1O`, the compound was called inactive in test [1], in test [2], in test [3], in test [4], in test [5] and in test [6].

For the compound `O=Cc1ccc(CO)o1`, the outcome in test [1], in [2], in test [3], in test [4] and in test [5] was inactive.

On to `C=C1[C@H]2CC[C@@H]3[C@H]2C(C)(C)CCC[C@]13C`, for which the result in test [1], in [2], in [3], in test [4] and in [5] was inactive.

With `Cc1cccc(N)n1`, the call in test [1], in [2], in test [3], in [4] and in test [5] was inactive.

With `Cc1ccc(C(C)c2ccc(C)c(C)c2)cc1C`, the result in test [1], in [2] and in test [6] was inactive. Besides, the AC50 in test [3] is 37.5 µM (active); in test [4], 147 µM (active); in test [5] it was 41.9 µM (active).

On to `CCOC(=O)CC`, for which the result in test [1], in test [2] and in test [3] was inactive.

For `OCCNCc1ccccc1`, the outcome in test [1], in test [2], in [3], in test [4], in test [5] and in test [6] was inactive.

On to `Nc1cccc(C(F)(F)F)c1`, for which the compound was called inactive in test [1], in [2], in [3], in [4], in [5] and in test [6].

For the compound `CCC(C)(C)C1CCCCC1OC(C)=O` (stereo not drawn), the compound was classed as inactive in test [1], in [2], in [4] and in test [5]. The AC50 in test [3] was 134 µM (active).

Regarding `Cc1cccc(OCCOc2cccc(C)c2)c1`, the call in test [1], in test [2], in test [4], in test [5] and in test [6] was inactive. Further, the AC50 in test [3] was 26.7 µM (active).

For `CC(=O)OCC(C)OC(C)=O` (stereo not drawn), the result in test [1], in [2], in [3], in test [4] and in test [5] was inactive.

Consider `CCCCCCC(O)CO` (stereo not drawn), for which the result in test [1], in test [2], in test [3], in test [4] and in [5] was inactive.

As to `CCCCC(CC)CCC(CC(C)C)OS(=O)(=O)O` (stereo not drawn), the result in test [1], in test [2] and in [4] was inactive. The AC50 in [3] is 100 µM (active).

`CC=CC(=O)N(CC)c1ccccc1C`: the outcome in test [1], in test [2], in test [3], in test [4] and in test [5] was inactive.

`CC(C)(C)c1ccc(-c2ccc(C(C)(C)C)cc2)cc1`: the result in test [1], in [2], in [3] and in [4] was inactive.

As for `Cc1cc(C)c(C)c(C)c1`, the call in test [1], in test [2], in test [3], in [4] and in test [5] was inactive.

Turning to `CN(C)CCCN(C)C`, the outcome in test [1], in test [2], in test [3] and in [4] was inactive.

Take `O=C(O)Cc1c(Cl)ccc(Cl)c1Cl`: the outcome in test [1], in test [2], in test [3], in test [4] and in test [5] was inactive.

The values are drawn from PubChem BioAssay (EPA / NIEHS).
